NTMT1 inh: blocks human N-terminal methyltransferase 1 activity | Q9BV86 | NTMT1 MTase-Glo SAH luminescence, purified enzyme | Potency, µM (top dose mostly 114 µM), inactives show at the highest dose activity change, negative = inhibition, hits mostly inhibitors | 2.5% of 59,000 active;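 further: potency means the concentration at half of the fitted maximal effect; plate controls were DMSO vehicle for no effect and no enzyme for full effect; nearly all actives have a fitted effect of over 65% in size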
SKOV3 invasion: inhibitors of ovarian cancer cell adhesion and invasion in omental model. SKOV3ip1-GFP adhesion/invasion on 3D omental model, fluorescence. Potency, µM (top dose mostly 45.8 µM), for the others: at the highest dose activity change, negative = inhibition, actives largely listed as inhibitors. 0.1% of 46,000 active;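 further: potency means the concentration at half of the fitted maximal effect; plate controls were DMSO wells for no effect and tomatine positive control wells for full effect; nearly all actives have a fitted effect of over 65% in size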
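A 3D layer of primary human omental fibroblasts, mesothelial cells, fibronectin and collagen I, grown 48 hr, received SKOV3ip1-GFP cells in serum-free medium plus compounds at 0.36-46 umol/L. After 2 hr RT and 16 hr 37 C, fixed adherent GFP cells were counted; normalized to DMSO and tomatine.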
FH mod: Identification of activators of human fumarate hydratase by quantitative high-throughput screening. Fumarate hydratase, mitochondrial (Homo sapiens), P07954. FH coupled MDH/diaphorase resazurin fluorescence, 15 min. Potency, µM (titrated, usually from 79.9 µM), for inactives: at the highest dose activity change, negative = inhibition, usual class: inhibitors. 0.22% of 54,000 active; further: potency means the concentration at half of the fitted maximal effect; on the % scale 0 is the no-effect control and ±100 the full control effect; the screen sought activators but most active calls are inhibition curves; nearly all actives have a fitted effect of over 45% in size
DYRK1A inh-1: blocks recombinant human DYRK1A kinase activity. shares compounds with NTMT1 inh. recombinant DYRK1A, Kinase-Glo ATP depletion luminescence. Potency, µM (series often up to 76.9 µM), without a hit: at the highest dose activity change, negative = inhibition, hits mostly inhibitors. 80% of 100 active
CLK4 inh-1: confirmation of human CLK4 kinase inhibitors, SAR round 2; recombinant Clk4, Kinase-Glo ATP luminescence, 4.5 h; 90% of 90 active; shares compounds with NTMT1 inh; Potency, µM (doses to about 76.9 µM), inactives show at the top dose activity, negative = inhibition, usual class: inhibitors
CLK4 inh-2: CLK4 kinase inhibition, SAR round 2; Reaction Biology kinase assay, 10 uM ATP; 100% of 65 active; Potency, µM, most hits filed as inhibitors; shares compounds with NTMT1 inh; calls by dose curve
DYRK1A inh-2: blocks human DYRK1A kinase in radiometric assay; shares compounds with NTMT1 inh; Reaction Biology kinase assay, 10 uM ATP; Potency, µM, actives largely listed as inhibitors; 90% of 65 active;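 active means compounds that showed inhibition of Dyrk1a and received a fitted potency; inactive means compounds that showed no inhibition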
CLK2 RBC: inhibitors of human CLK2 kinase. Reaction Biology kinase assay, 10 uM ATP. Potency, µM, hits mostly inhibitors. shares compounds with NTMT1 inh. 90% of 65 active;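 active means compound that inhibits Clk2 kinase in the dose series, with an IC50 potency reported; inactive means no inhibition seen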
Target sequence (P49760 whole entry, looked up): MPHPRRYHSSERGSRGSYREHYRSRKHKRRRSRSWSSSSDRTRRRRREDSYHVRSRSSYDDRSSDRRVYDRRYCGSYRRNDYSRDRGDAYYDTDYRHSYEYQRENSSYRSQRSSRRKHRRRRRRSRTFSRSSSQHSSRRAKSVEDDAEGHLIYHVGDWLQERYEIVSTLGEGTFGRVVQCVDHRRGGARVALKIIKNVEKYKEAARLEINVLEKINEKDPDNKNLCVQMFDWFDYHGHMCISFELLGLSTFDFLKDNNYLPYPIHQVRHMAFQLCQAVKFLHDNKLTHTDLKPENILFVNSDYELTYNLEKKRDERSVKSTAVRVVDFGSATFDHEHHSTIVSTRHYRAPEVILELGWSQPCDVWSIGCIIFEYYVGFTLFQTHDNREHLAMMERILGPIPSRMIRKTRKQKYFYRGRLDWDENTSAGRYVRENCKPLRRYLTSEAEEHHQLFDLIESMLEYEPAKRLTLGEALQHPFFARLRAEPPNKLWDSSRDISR
CLK3 inh: CLK3 kinase inhibition. shares compounds with NTMT1 inh. recombinant CLK3 kinase assay, 10 uM ATP. Potency, µM, most hits filed as inhibitors. 40% of 65 active. AID 504428;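 active means compounds that inhibited Clk3 enough in the ten-dose series to give a half-maximal potency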
DYRK1B inh: blocks human DYRK1B kinase activity; shares compounds with NTMT1 inh; Recombinant Dyrk1b kinase assay, 10 uM ATP; Potency, µM, actives largely listed as inhibitors; 80% of 65 active;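 active means compounds whose dose response shows an inhibitor phenotype against the kinase Dyrk1b; inactive means compounds showing no inhibitor phenotype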
CLK1 inh: inhibitors of human CLK1 kinase. shares compounds with NTMT1 inh. 90% of 65 active. recombinant Clk1 kinase assay, 10 uM ATP. Potency, µM, actives largely listed as inhibitors. AID 504430;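 active means compounds that block the splicing kinase Clk1 enough to give a fitted half-inhibition concentration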
USP2a K63: confirmation of human USP2a inhibitors with K63 diubiquitin substrate | shares compounds with NTMT1 inh | USP2 cleavage of DiUb K63-3IQF, fluorescence kinetic | Potency, µM (top dose mostly 57.5 µM), without a hit: at the highest dose activity change, negative = inhibition, most hits filed as inhibitors | 80% of 30 active
Casp6 counter: caspase-6 inhibition, USP2a inhibitor counterscreen. 30 tested, under 10 active. shares compounds with NTMT1 inh. Caspase 6 enzyme, Caspase-Glo 6 luminescence. activity change, negative = inhibition, % at 46.1 µM
HSD17B4 inh: counter-screen for HPGD inhibitors: human HSD17B4 inhibition. purified HSD17B4, estradiol/NAD+, NADH fluorescence. 10% of 230 active. shares compounds with NTMT1 inh. Potency, µM (highest dose often 57.1 µM), for inactives: at the top dose activity change, negative = inhibition, hits mostly inhibitors
ALDH1A1 inh: counter-screen for HPGD inhibitors: human ALDH1A1 inhibition | 93% of 230 active | Potency, µM (titrated, usually from 57.1 µM), for inactives: at the top dose activity change, negative = inhibition, usual class: inhibitors | recombinant ALDH1A1, NADH fluorescence, propionaldehyde/NAD+ | AID 743195 | shares compounds with NTMT1 inh
NNMT counter: human NNMT inhibition, NTMT1 counter-screen; shares compounds with NTMT1 inh; NNMT MTase-Glo luminescence, SAH detection; Potency, µM (top dose mostly 57.1 µM), for the others: top-dose activity, negative = inhibition, actives largely listed as inhibitors; 10% of 120 active
The depositor's hits bear a star; i = inactive; u = inconclusive; x = no result given; [ ] = remark or other dose. Hits are enriched below; roughly 3.9% of the tested compounds scored in any of these assays. Unless noted, the call rests on the fitted dose curve; in most records, active means well fitted curve in the direction sought with a large enough effect; inconclusive means small, poorly fitted or top-dose-only effect, or another doubt; inactive means no such curve, though single readings can be large; an effect the other way counts as inactive or inconclusive.

SMILES	NTMT1 inh	SKOV3 invasion	FH mod	others
O=C1CCc2cc([S+](=O)([O-])Nc3ccc(Cl)c(Cl)c3)c(NCCCO)cc2N1	-1.5%	x	x
Cc1ccc(-c2cc(C(=O)Nc3ccc(-n4cccn4)cc3)c3ccccc3n2)cc1C	-12.2%	x	x	USP2a K63=8.63µM*;Casp6 counter=-7.3
CN(C)CCCOc1ccc(-c2ccc3ncc4c(c3c2)n(C2CCOCC2)c(=O)n4C)cn1	-0.2%[57.5 µM]	x	x
Cc1ccc(-c2cc(C(=O)NCc3ccc(S(N)(=O)=O)cc3)c3ccccc3n2)cc1C	-8.5%	x	x
CCOC(=O)c1ccc(-c2ccc3ncnc(NCc4cccs4)c3c2)o1	x	x	x	DYRK1A inh-1=1.46µM*;CLK4 inh-2=0.088*;DYRK1A inh-2=1.44µM*;CLK2 RBC=8.51µM*;CLK3 inh=i;DYRK1B inh=4.27µM*;CLK1 inh=0.798µM*
O=c1nc(-c2ccccn2)sc2ccccc12	20µM*	x	8.5%	NNMT counter=u
O=C(c1ccc2c(c1)ncn2-c1cccc(C(F)(F)F)c1)N1CCCCC1	-0.5%[57.5 µM]	x	x	HSD17B4 inh=-12.4%;ALDH1A1 inh=u
CC[C@H]1OC(=O)[C@H](C)C(=O)[C@H](C)[C@@H](O[C@H]2O[C@H](C)C[C@H](N(C)C)[C@@H]2O)[C@](C)(OC)C[C@@H](C)C(=O)[C@H](C)[C@H]2N(CCCCn3cnc(-c4cccnc4)c3)C(=O)O[C@]12C	u	4.4%	-3.4%[53.3 µM]
CCOC(=O)c1ccc(-c2ccc3ncnc(NCc4ccc(C)o4)c3c2)o1	u	x	x	DYRK1A inh-1=5.82µM*
COc1cc2c(Nc3cc(F)c(Cl)c(Cl)c3)ncnc2cc1OCC1CCCN(C)CCC1	35.5µM*	x	-5.5%	NNMT counter=u
COc1cc2c(NC3CCN(C)CC3)nc(N3CCCN(C)CC3)nc2cc1OCCCN(C)C	-18.1%	x	x
CCNC(=O)c1ccc(-c2ccc3ncnc(NCc4ccc(C)o4)c3c2)o1	u	x	x	CLK4 inh-1=0.519µM*;CLK4 inh-2=1.36*;DYRK1A inh-2=6.3µM*;CLK2 RBC=4.16µM*;CLK3 inh=i;DYRK1B inh=6.74µM*;CLK1 inh=5.42µM*
Cc1cccc(CNc2ncnc3ccc(-c4cccc(C)c4)cc23)c1	-0.8%	x	x
CC(=O)c1ccc(-c2ccc3ncnc(NCc4ccc(C)o4)c3c2)o1	u	x	x	CLK4 inh-1=0.292µM*;CLK4 inh-2=0.564*;DYRK1A inh-2=5.83µM*;CLK2 RBC=6.85µM*;CLK3 inh=i;DYRK1B inh=10.2µM*;CLK1 inh=6.98µM*
COc1ccc(-c2cc3c(C)nc(N)nc3n(C3CCC(OCCO)CC3)c2=O)cn1 (configuration not stated)	-0.4%	-16.7%	0.8%	NNMT counter=u
CS[C@H]1SC[C@@H]2C(=O)N(C)[C@H](C(C)C)C(=O)OC[C@H](NC(=O)c3cnc4ccccc4n3)C(=O)N[C@H](C)C(=O)N(C)[C@@H]1C(=O)N(C)[C@H](C(C)C)C(=O)OC[C@H](NC(=O)c1cnc3ccccc3n1)C(=O)N[C@H](C)C(=O)N2C	12.6%[57.5 µM]	5.3%	-10.3%[53.3 µM]
CC(=O)Nc1ccc(CNc2ncnc3ccc(-c4c(C)noc4C)cc23)cc1	-0.2%[57.5 µM]	x	x
Cc1ccc(-c2cc(C(=O)Nc3ccc(S(N)(=O)=O)cc3)c3cccc(C)c3n2)cc1C	x	x	x	USP2a K63=10.9µM*;Casp6 counter=u
CCn1c(=O)c(-c2ccn[nH]2)cc2c(C)nc(N)nc21	-4.8%[57.5 µM]	x	-5.1%	NNMT counter=-14.4%
Cc1ccc(-n2cnc3cc(C(=O)N4CCCCC4)ccc32)cc1	2.2%	x	x
O=C(O)c1cccc(C(=O)CCC2OC(n3cnc4c(=O)[nH]cnc43)C(O)C2O)c1 (configuration not stated)	8.0%[29.8 µM]	x	-8.9%[53.3 µM]
